Hits are enriched below; roughly 3.8% of the tested compounds scored in any of these assays.
TSHR agonist: qHTS Assay for Agonists of the Thyroid Stimulating Hormone Receptor; Thyrotropin receptor (Homo sapiens), P16473; HEK293-CNG-TSHR cells (CNG channel as cAMP sensor), membrane potential dye, cAMP; Potency, µM (top dose mostly 57.1 µM), for inactives: top-dose activation, hits mostly activators; hit rate 0.48% among 73,000; AID 926, 2007; active = well fitted activation curve with a large enough effect in the main read-out, with a control signal flat, not every such curve was filed as active; inconclusive = small, poorly fitted or top-dose-only effect, or a change in a side signal; inactive = no such curve, though single readings can be large or run the other way; % of control where 0% means no effect;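 note: the control signal comes from parental cells without the receptor; potency is the fitted concentration of half-maximal effect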
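HEK 293 cells stably expressing TSHR and a modified CNG channel, with CNG-only parental cells as counterscreen, were preloaded 60 min at room temperature with membrane potential dye containing 100 uM RO 20-1724. Compound exposure was 30 min, and depolarization was read as fluorescence at 590 nm.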
ERK AVP inh: qHTS Assay for Inhibitors of the ERK Signaling Pathway using a Homogeneous Screening Assay | Potency, µM (series often up to 57.5 µM), inactives show top-dose activity, negative = inhibition, usual class: inhibitors | hit rate 0.99% among 72,000 | AID 995, 2007 | HEK293-V1b, vasopressin-stimulated pERK AlphaScreen; note: potency is the fitted concentration of half-maximal effect; % is set by controls: 0 for no effect and ±100 for the full control effect; nearly all actives have a fitted effect of over 55% in size
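Phosphorylated ERK1/2 detected via AlphaScreen bead proximity in lysates of V1b-expressing HEK293 cells given 25 nM vasopressin for 5 min after 30 min compound exposure (37 °C). AC50 from Hill equation; basal DMSO 0%, vasopressin 100%.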
HBB splicing: qHTS Assay for Modulators of Hemoglobin Beta Chain Splicing. Potency, µM (doses to about 46.1 µM), for the others: top-dose activation, most hits filed as activators. HBB splicing reporter cell assay, activation; EGFP reporter with mutant IVS2-654 intron; response scale: normalised to 500 nM splice-correcting PNA. hit rate 0.06% among 65,000; note: potency is the fitted concentration of half-maximal effect; 0% is about no effect
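HeLa cells stably expressing EGFP interrupted by mutant beta-globin intron 2 (IVS2-654), 500/well in 2% FCS. Treated with compound for 2 days at 37C. Splicing correction scored as total well GFP intensity (488 nm excitation, 500-520 nm emission); 500 nM antisense PNA served as control.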
UbGFP stabilizer: Ubiquitin-GFP Assay. Ubiquitin-GFP reporter cells, proteasome inhibition, GFP fluorescence; response scale: untreated = 0%, 10 µM MG-132 = 100%. Potency, µM (series often up to 45.9 µM), inactives show top-dose activation (GFP accumulation), usual class: activators. 67,000 tested, under 10 active; active = well fitted activation curve with a large enough effect, not every such curve was filed as active; inconclusive = small, poorly fitted or top-dose-only effect, or another doubt; inactive = no such curve, though single readings can be large or run the other way; note: potency is the fitted concentration of half-maximal effect
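Proteasome block read as GFP accumulation: ubiquitin(G76V)-GFP U2OS cells exposed to compound (2.9 nM–46 uM) for 4 hr at 37 C. Normalization used untreated cells as 0% and 10 uM MG-132 as 100%; concentration-response curves fitted.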
HEK293 cAMP ctrl: qHTS Assay for Agonists of the Thyroid Stimulating Hormone Receptor: Activators of Intracellular cAMP Concentrations in Parental HEK 293; parental HEK293 CNG cAMP sensor, membrane potential fluorescence; Potency, µM (top dose mostly 57.1 µM), for inactives: at the highest dose activation, hits mostly activators; hit rate 2.5% among 73,000; AID 938, 2007; note: potency is the fitted concentration of half-maximal effect; % of control where 0% means no effect; nearly all actives have a fitted effect of over 55% in size
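Parental HEK 293 cells stably expressing a modified CNG channel (no TSHR) report cAMP rise as membrane depolarization. Membrane potential dye with 100 uM RO 20-1724 was loaded for 60 min at room temperature, then compound added for 30 min; fluorescence read at 590 nm.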
Epigenetic mod: qHTS Assay for Epigenetic Modulators. hit rate 0.09% among 68,000. mouse C127i GFP locus derepression, cytometry, 30 h. Potency, µM (doses to about 46.1 µM), for the others: at the highest dose GFP derepression (activation); note: % of control where 0% means no effect
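Read-out is the number of GFP-positive cells, scored as fluorescent objects 20 to 120 um wide, reflecting derepression of a silenced CMV-GFP reporter in murine C127i cells after 30 h compound exposure at 37 C.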
* = called active by the depositor; ? = inconclusive; nt = no result given; [ ] = remark or other dose. Unless noted, calls come from the whole dose curve; as a rule, active = well fitted curve in the direction sought with a large enough effect; inconclusive = small, poorly fitted or top-dose-only effect, or another doubt; inactive = no such curve, though single readings can be large; an effect the other way counts as inactive or inconclusive.

SMILES	TSHR agonist	ERK AVP inh	HBB splicing	UbGFP stabilizer	HEK293 cAMP ctrl	Epigenetic mod
Cc1ccc(CSc2nnc(-c3cccs3)n2C)cc1	29%	0%	-1%	0%	24%	-1%
Cc1cccc(CNc2ccnc(-c3cccc(NS(C)(=O)=O)c3)n2)c1	27%	13µM*	1%	-4%	-2%	0%[9.22 µM]
c1cncc(CNc2ncnc3ccc(-c4ccoc4)cc23)c1	2%	-1%	0%	-5%	-2%	-4%[9.22 µM]
COc1ccc(C2=Nn3c(nnc3-c3ccccc3OC)SC2)cc1OC	10µM*	5µM*	1%	0%	25%	2%
Cc1n[nH]c(C)c1-c1nc2ccccc2[nH]1	0%[11.4 µM]	4%	2%	-4%	4%	3%
COc1ccc(CNc2oc(-c3ccccc3)nc2C#N)cc1	27%	32µM*	-2%	3%	20%	nt
CCCC(c1nnnn1Cc1cccs1)N1CCN(C2CCCC2)CC1 (stereo not given)	?	3%	0%[57.5 µM]	4%	?	1%
N#Cc1cccc(-c2nccc(NCc3cccs3)n2)c1	7%	?	1%	0%	8%	6%[9.22 µM]
CC(C)(C)c1cc(/C=C(\C#N)C(N)=S)cc(C(C)(C)C)c1O	?	-9%	1%	4%	3.2µM*	2%
CCCCC[C@H](O)/C=C/[C@H]1[C@H](O)CC(=O)[C@@H]1C/C=C\CCCC(=O)O	?	?	0%	nt	0.01µM*	nt
Cc1csc(SCC(=O)c2cc(C)n(Cc3cccs3)c2C)n1	?	?	0%	4%	16µM*	1%
CCCC[C@@H]1C[C@H]1C(NC(=O)Cc1ccccc1)c1ccc(-c2ccccc2)cc1 (stereo not given in full)	1µM*	1%	0%	nt	26%	nt
COC(=O)[C@@]1(Cc2ccc(OC)cc2)[C@H]2c3cc(C(=O)N(C)C)n(Cc4ccc(C)o4)c3C[C@H]2CN1C(=O)c1ccccc1	?	18%	-1%	nt	16µM*	nt
O=C1C[C@@H](O)[C@@H](O)[C@@H]2[C@H]3C(=O)N(c4ccc(F)cc4F)C(=O)[C@@H]3CC[C@H]12	-2%[11.4 µM]	-5%[11.5 µM]	0%[9.22 µM]	nt	-4%[11.4 µM]	nt
O=C(CSc1nnc(-c2cnccn2)n1Cc1ccco1)c1ccc2ccccc2c1	?	-12%	-2%[57.5 µM]	-2%	?	0%
CCc1cc(C(=O)OC)c(N2C(=O)C3C4C=CC(C4)C3C2=O)s1 (stereo not given)	7.9µM*	-8%	2%	-1%	4%	-2%
COc1ccccc1N(CC(=O)Nc1ccc2c(c1)OCO2)S(=O)(=O)c1ccccc1	?	-22%	1%	3%	?	0%
COC(=O)[C@@]1(Cc2ccc(OC)cc2)[C@H]2c3cc(C(=O)N(C)C)n(Cc4ccc(C)c(F)c4F)c3C[C@H]2CN1C(=O)c1ccccc1	?	12%	0%	nt	2.5µM*	nt
O=C(O)CN(CCN(CC(=O)O)CC(=O)O)CC(=O)O.[Mn]	24%[11.4 µM]	-4%[11.5 µM]	5%[9.22 µM]	-2%[9.17 µM]	-9%[11.4 µM]	3%[9.22 µM]
Cc1ccccc1Cn1c(-c2cncs2)nc2ccccc21	?	-28%	nt	2%	32µM*	-2%
